# Screens as filed in PubChem BioAssay.
# This is a sample that favours compounds with a hit; in the whole collection about 2.8% have one here.
# Shn3 inh set2: inhibitors of Schnurri-3 3'UTR reporter in osteoblasts; Clone20 osteoblast Shn3 3'UTR firefly luciferase, 24 h; inhibition, % at 12.5 µM; 0.52% of 360,000 active; AID 588674;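 active = mean inhibition of at least 75% with every replicate also reaching 75%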;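 also: 0% = median of neutral control wells and 100% = pilot-screen positive control compound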
# LMP1 NFkB inh: inhibitors of Epstein-Barr LMP1-induced NF-kappaB reporter; LMP1-induced NF-kappaB luciferase reporter cells, luminescence; AID 504558; inhibition, % at 12.5 µM; 0.69% of 350,000 active; in the data active = inhibition above about 41%;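 also: 0% = neutral control wells and 100% = reference inhibitor control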
# HIF-2a inh: HIF-2a inhibition | 786-0 RCC cells HIF-2a reporter, luciferase luminescence, overnight | inhibition, % at 18.8 µM | 0.72% of 360,000 active;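 active = inhibition of the luminescence signal of 40% or more relative to plate controls, in a single-dose primary screen at 18.75 µM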
# Peg3 promoter: Peg3 promoter activity inhibition. HeLa PEG-Prom luciferase reporter, luminescence, overnight. inhibition, % at 20 µM. 1.7% of 360,000 active;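 active = inhibition of at least 50% at 20 µM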
# TRPM1 prom inh: reduces MITF-dependent TRPM1 promoter luciferase signal. 0.83% of 330,000 active. inhibition, % at 12.5 µM. SK-MEL-5 TRPM1 promoter luciferase, 24 h;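 active = mean inhibition across replicates of 60% or more, whatever share of single replicates reaches that level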
# PAX8 inh HTS: lowers PAX8-driven luciferase in RMG-I cells | 1.2% of 360,000 active | AID 652154 | inhibition, % at 12.6 µM | RMG-I TPO-luciferase reporter, SteadyGlo, 24 h;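 active = mean replicate inhibition at least 60% with every replicate also reaching 60%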;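 also: luciferase light reporting Pax8 driven TPO promoter activity; plate controls were median of neutral control wells for no effect and mitoxantrone controls for full effect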
# * marks the source's active call; other numbers are inactive results; x = no result shown; ! = not confirmed by another sample.
SMILES,Shn3 inh set2,LMP1 NFkB inh,HIF-2a inh,Peg3 promoter,TRPM1 prom inh,PAX8 inh HTS
CCc1nc(Nc2ccc3c(c2)OCO3)c2oc3ccccc3c2n1,25,4,-79,-8,-19,-35
COc1ccc(CCNC(=O)c2cc3c(=O)n4cccc(C)c4nc3n(CCCN3CCOCC3)c2=N)cc1,22,-42,8,57*,73*,-9
Cc1ccc(C(=O)NCCc2ccccc2)cc1,21,57*,54*,45,38,x
CC(=O)C(C(C)=O)c1c(Cl)c(O)c(O)c2c(C(=O)c3ccccc3)coc12,89*,8,16,35,38,x
COc1cccc(-c2ccc([C@@H]3[C@H](C#N)N(C(=O)Cc4ccccc4)[C@H]3CO)cc2)c1,x,x,x,x,x,12
O=C(Nc1ccc(Cl)c(Cl)c1)N[C@@H]1CC[C@H](CCn2cc(C3CCCCC3)nn2)O[C@H]1CO,x,x,x,x,x,113*
NS(=O)(=O)c1ccc2c(c1)C(=NO)c1cc(S(N)(=O)=O)ccc1-2,19,-16,22,6,12,-5
COc1ccc(C2/C(=C(/O)c3ccc(C)cc3)C(=O)C(=O)N2C)cc1 (centres undefined),4,-8,27,12,4,x
O=C1ON=C(c2ccccc2[N+](=O)[O-])/C1=C/c1cccc([N+](=O)[O-])c1O,5,71*,7,-2,5,3
C[C@H](NC(=O)[C@@H]1[C@@H](CO)[C@@H]2Cn3c(cccc3=O)[C@@H]2N1S(C)(=O)=O)c1ccccc1,x,x,x,x,x,6
O=C(N/N=C/c1cccc(O)c1)c1ccc(COc2ccccc2Br)cc1,5,5,-36,-1,-16,-10
COc1ccc2oc(C)c(C(=O)c3ccc([N+](=O)[O-])cc3)c2c1,-6,-2,-25,-26,12,93*
C[C@H]1CCCCO[C@@H](CN(C)Cc2ccc(C(F)(F)F)cc2)[C@@H](C)CN([C@@H](C)CO)C(=O)c2cc(NS(=O)(=O)c3cccs3)ccc2O1,x,x,x,x,x,96*
CC(C)N(CCCNC(=O)c1ccc(CS(=O)(=O)c2c(Cl)cccc2Cl)o1)Cc1ccccc1,2,0,11,-16,-4,62*
CN(C)c1cccc(C(=O)Nc2cc(C(F)(F)F)ccc2-n2cnc3ccccc32)c1,-21,-7,21,16,-4,81*
CCNC(=O)C[C@@H]1CC[C@H]2[C@H](COc3ccc(NS(C)(=O)=O)cc3C(=O)N2C)O1,x,x,x,x,x,-1
Nc1nc(N)c2cc(S(=O)(=O)c3cccc(C(F)(F)F)c3)ccc2n1,85*,2,29,22,x,29
COc1ccc2c(c1)-c1c(sn(-c3ccccc3)c1=S)C(C)(C)N2,4,-18,28,18,16,8
Cn1cnc(S(=O)(=O)N2[C@@H]3CNC[C@H]2C3c2ccc(-c3ccc(F)cc3)cc2)c1 (some centres undefined),x,x,x,x,x,-1
CCCNC(=O)Nc1ccc2c(c1)OC[C@H](C)N(C(=O)C1CCOCC1)C[C@@H](C)[C@@H](OC)CN(C)C2=O,x,x,x,x,x,9
CC(C)N1CCc2c(sc(NC(=O)c3cc(-c4cccs4)nc4ccccc34)c2C(N)=O)C1,15,-3,26,78*,3,x
OC[C@@H]1[C@H](c2ccc(C#Cc3ccccc3)cc2)[C@H]2CN(CC3CCOCC3)CCCCN12,x,x,x,x,x,-31
C[C@@H]1CN([C@@H](C)CO)S(=O)(=O)c2ccc(C#Cc3ccc(F)cc3)cc2O[C@@H]1CN(C)C(=O)NC1CCCCC1,x,x,x,x,x,85*
Cc1ccc(S(=O)(=O)N(C)C[C@@H]2OCCCC[C@H](C)Oc3ccc(NS(=O)(=O)c4ccc(Cl)cc4)cc3C(=O)N([C@H](C)CO)C[C@H]2C)cc1,x,x,x,x,x,81*
COc1cccc(-c2cnc3c(NC=O)cc(-c4ccc(S(C)(=O)=O)cc4)cn23)c1,-30,x,-16,18,x,39
Cc1cc(C)n(-c2nc(Nc3ccccc3C(F)(F)F)nc(-n3nc(C)cc3C)n2)n1,97*,33,16,86*,7,x
CC1CCCC(CC(N)=O)CC1 (centres undefined),94*,-3,6,0,1,6
COc1ccc(C2c3ccc4ccccc4c3Oc3ncn(CCN(C)C)c(=N)c32)cc1 (centres undefined),39,-16,10,92*,95*,0
O=C(CCS(=O)(=O)c1ccccc1)N(CCCN1CCOCC1)c1nc2ccccc2s1,-27,-14,-141,108*,-35,-7
Cn1c(NCc2ccccc2)nc2c1c(=O)n(Cc1ccccc1)c(=O)n2C,17,0,32,27,6,x
